Assay results reported in PubChem BioAssay AID1159580 (chemical genetic matrix, 2015).
The whole screen tested about 5,500 compounds, of which about 2,000 (36%) were called active. Inconclusive results (about 18%) are left out. Cut-off read from the data, not from the text of the source: active = normalized growth mostly below about 0.91 (no sharp cut-off); inconclusive = no clear call, values can overlap the other calls; inactive = mostly above about 0.92. The list shows a part of the results.

Experiment: chemical genetic growth profiling, strain panel (AID 1159580);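 note: tested at 20 µM; growth read once vehicle control cultures reached saturation at 30 °C; 1 = growth at the plate median or of vehicle wells; lower values mean less growth of the strain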
Details: growth OD

Measured: normalized growth

CCCCC[C@H](CC(=O)NO)C(=O)N[C@H](C(=O)N1CCC[C@H]1CO)C(C)C
inactive: S. cerevisiae deletion strains, locus YJR043C, strain POL32, active compounds read low 0.978 | S. cerevisiae deletion strains, locus YJR066W, strain TOR1, active compounds read low 0.934 | S. cerevisiae deletion strains, locus YJR075W, strain HOC1, active compounds read low 1.04 | S. cerevisiae deletion strains, locus YKL009W, strain mrt4, active compounds read low 1.03 | S. cerevisiae deletion strains, locus YKL068W, active compounds read low 1.01 | S. cerevisiae deletion strains, locus YKL085W, strain MDH1 (second series), active compounds read low 1.02 | S. cerevisiae deletion strains, locus YKL085W, strain MDH1, active compounds read low 1.02 | S. cerevisiae deletion strains, locus YKL160W, strain elf1, active compounds read low 1.01 | S. cerevisiae deletion strains, locus YKL190W, strain CNB1, active compounds read low 1.01 | S. cerevisiae deletion strains, locus YKR001C, strain vps1, active compounds read low 1.02 | S. cerevisiae deletion strains, locus YKR026C, strain gcn3, active compounds read low 1.01 | S. cerevisiae deletion strains, locus YKR091W, strain srl3, active compounds read low 1.02 | S. cerevisiae deletion strains, locus YLL001W, strain dnm1, active compounds read low 1.01 | S. cerevisiae deletion strains, locus YLL026W, active compounds read low 1.02 | S. cerevisiae deletion strains, locus YLL041C, strain sdh2, active compounds read low 1.01 | S. cerevisiae deletion strains, locus YLR027C, strain aat2, active compounds read low 1.01 | S. cerevisiae deletion strains, locus YLR039C, strain RIC1, active compounds read low 0.947 | S. cerevisiae deletion strains, locus YLR058C, strain SHM2, active compounds read low 1.01 | S. cerevisiae deletion strains, locus YLR102C, strain apc9, active compounds read low 1.02 | S. cerevisiae deletion strains, locus YLR113W, strain HOG1, active compounds read low 0.972 | S. cerevisiae deletion strains, locus YLR221C, strain rsa3, active compounds read low 1.01 | S. cerevisiae deletion strains, locus YLR258W, strain gsy2, active compounds read low 1.02 | S. cerevisiae deletion strains, locus YLR262C, strain YPT6 (second series), active compounds read low 1.02 | S. cerevisiae deletion strains, locus YLR262C, strain YPT6, active compounds read low 0.938 | S. cerevisiae deletion strains, locus YLR268W, strain sec22, active compounds read low 1.03 | S. cerevisiae deletion strains, locus YLR320W, strain mms22, active compounds read low 1.04 | S. cerevisiae deletion strains, locus YLR330W, strain CHS5, active compounds read low 1.02 | S. cerevisiae deletion strains, locus YLR342W, strain FKS1 (second series), active compounds read low 0.961 | S. cerevisiae deletion strains, locus YLR342W, strain FKS1, active compounds read low 1.02 | S. cerevisiae deletion strains, locus YLR357W, strain rsc2, active compounds read low 1.05 | S. cerevisiae deletion strains, locus YLR370C, strain arc18, active compounds read low 1.01 | S. cerevisiae deletion strains, locus YLR371W, strain rom2, active compounds read low 1.04 | S. cerevisiae deletion strains, locus YLR384C, strain iki3, active compounds read low 1.02 | S. cerevisiae deletion strains, locus YLR418C, strain cdc73, active compounds read low 1.02 | S. cerevisiae deletion strains, locus YML016C, strain PPZ1, active compounds read low 1.02 | S. cerevisiae deletion strains, locus YML032C, strain rad52, active compounds read low 1.01 | S. cerevisiae deletion strains, locus YML120C, strain ndi1, active compounds read low 1.02 | S. cerevisiae deletion strains, locus YML124C, strain tub3, active compounds read low 1 | S. cerevisiae deletion strains, locus YMR058W, strain fet3, active compounds read low 1.01 | S. cerevisiae deletion strains, locus YMR078C, strain ctf18, active compounds read low 1.02 | S. cerevisiae deletion strains, locus YMR125W, strain sto1, active compounds read low 1.03 | S. cerevisiae deletion strains, locus YMR129W, active compounds read low 1.01 | S. cerevisiae deletion strains, locus YMR205C, strain PFK2, active compounds read low 1.04 | S. cerevisiae deletion strains, locus YMR223W, strain ubp8, active compounds read low 1.02 | S. cerevisiae deletion strains, locus YMR231W, strain pep5, active compounds read low 1.01 | S. cerevisiae deletion strains, locus YMR263W, strain SAP30, active compounds read low 1.03 | S. cerevisiae deletion strains, locus YMR307W, strain GAS1, active compounds read low 1.03 | S. cerevisiae deletion strains, locus YNL067W, strain RPL9B, active compounds read low 1.04 | S. cerevisiae deletion strains, locus YNL071W, strain lat1, active compounds read low 1 | S. cerevisiae deletion strains, locus YNL153C, strain GIM3, active compounds read low 1.04 | S. cerevisiae deletion strains, locus YNL183C, strain NPR1, active compounds read low 0.942 | S. cerevisiae deletion strains, locus YNL209W, strain ssb2, active compounds read low 1.01 | S. cerevisiae deletion strains, locus YNL233W, strain BNI4, active compounds read low 1.03 | S. cerevisiae deletion strains, locus YNL248C, strain rpa49, active compounds read low 1 | S. cerevisiae deletion strains, locus YNL250W, strain rad50, active compounds read low 1.02 | S. cerevisiae deletion strains, locus YNL271C, strain bni1, active compounds read low 1.02 | S. cerevisiae deletion strains, locus YNL298W, strain CLA4, active compounds read low 1.01 | S. cerevisiae deletion strains, locus YNL307C, strain MCK1, active compounds read low 1.02 | S. cerevisiae deletion strains, locus YNL322C, strain KRE1 (second series), active compounds read low 1.03 | S. cerevisiae deletion strains, locus YNR049C, strain mso1, active compounds read low 1.02 | S. cerevisiae deletion strains, locus YNR052C, strain pop2, active compounds read low 1.02 | S. cerevisiae deletion strains, locus YOL012C, strain htz1 1.13 | S. cerevisiae deletion strains, locus YOL147C, strain pex11, active compounds read low 1.02 | S. cerevisiae deletion strains, locus YOR001W, strain rrp6, active compounds read low 1 | S. cerevisiae deletion strains, locus YOR061W, strain CKA2, active compounds read low 1 | S. cerevisiae deletion strains, locus YOR069W, strain VPS5, active compounds read low 1.01 | S. cerevisiae deletion strains, locus YOR070C, strain gyp1, active compounds read low 1 | S. cerevisiae deletion strains, locus YOR080W, strain dia2, active compounds read low 1.03 | S. cerevisiae deletion strains, locus YOR083W, strain WHI5, active compounds read low 1.02 | S. cerevisiae deletion strains, locus YOR106W, strain vam3, active compounds read low 1.01 | S. cerevisiae deletion strains, locus YOR136W, strain idh2, active compounds read low 1.03 | S. cerevisiae deletion strains, locus YOR144C, strain elg1, active compounds read low 1.02 | S. cerevisiae deletion strains, locus YOR184W, strain ser1, active compounds read low 1.01 | S. cerevisiae deletion strains, locus YOR231W, strain MKK1, active compounds read low 0.989 | S. cerevisiae deletion strains, locus YOR265W, strain rbl2, active compounds read low 1.01 | S. cerevisiae deletion strains, locus YOR270C, strain vph1, active compounds read low 1.01 | S. cerevisiae deletion strains, locus YOR290C, strain snf2, active compounds read low 1.02 | S. cerevisiae deletion strains, locus YOR316C, strain cot1, active compounds read low 1.01 | S. cerevisiae deletion strains, locus YPL051W, strain arl3, active compounds read low 1.02 | S. cerevisiae deletion strains, locus YPL078C, strain atp4, active compounds read low 1.02 | S. cerevisiae deletion strains, locus YPL106C, strain sse1, active compounds read low 1.03 | S. cerevisiae deletion strains, locus YPL240C, strain hsp82, active compounds read low 1.01 | S. cerevisiae deletion strains, locus YPL256C, strain CLN2, active compounds read low 0.941 | S. cerevisiae deletion strains, locus YPR119W, strain clb2, active compounds read low 1.01 | S. cerevisiae deletion strains, locus YPR141C, strain kar3, active compounds read low 1.02 | S. cerevisiae deletion strains, locus YPR163C, strain tif3, active compounds read low 1.02 | S. cerevisiae deletion strains, locus YPR167C, strain met16, active compounds read low 1.03 | S. cerevisiae deletion strains, strain wtn01, active compounds read low 1.01 | S. cerevisiae strains, strain wild type, active compounds read low 1.01
